V-ATPase pH = yeast V-ATPase proton transport regulation by pHLuorin. S. cerevisiae, pHLuorin cytosolic pH fluorescence. response, % at 10 µM. 350,000 tested, 0.37% active. AID 504577; in the data active = response mostly above about 7.3%, no sharp cut-off; inactive = mostly below about 5.4%; also: actives read high
ADAM10 inh = inhibits human ADAM10. O14672. AID 720582. 370,000 tested, 0.62% active. inhibition, % at 7 µM. recombinant ADAM10, EDANS/DABCYL FRET peptide cleavage, 3 h;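 active = inhibition above a per-campaign cutoff equal to the mean of compounds falling between control-based bounds plus 3 SD, cut at about 20% in these data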;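 also: 0% = DMSO wells while the 100% control is not disclosed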
Target sequence (O14672 214-748 limits assumed): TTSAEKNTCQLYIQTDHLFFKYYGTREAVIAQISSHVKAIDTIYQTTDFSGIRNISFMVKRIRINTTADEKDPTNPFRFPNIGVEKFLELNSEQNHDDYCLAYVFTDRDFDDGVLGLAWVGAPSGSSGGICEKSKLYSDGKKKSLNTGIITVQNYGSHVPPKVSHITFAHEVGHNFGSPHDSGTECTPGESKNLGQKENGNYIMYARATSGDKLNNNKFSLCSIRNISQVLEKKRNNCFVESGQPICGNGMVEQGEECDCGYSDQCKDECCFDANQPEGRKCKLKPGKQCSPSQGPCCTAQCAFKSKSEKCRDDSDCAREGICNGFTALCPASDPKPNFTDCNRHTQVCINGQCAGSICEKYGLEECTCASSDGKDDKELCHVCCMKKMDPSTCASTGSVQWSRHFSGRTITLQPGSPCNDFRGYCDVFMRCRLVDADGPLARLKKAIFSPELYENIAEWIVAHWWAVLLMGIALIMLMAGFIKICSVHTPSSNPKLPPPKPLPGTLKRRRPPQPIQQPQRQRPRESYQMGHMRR
ADAM17 inh = inhibitors of human ADAM17. P78536. recombinant ADAM17, EDANS/DABCYL FRET peptide cleavage. inhibition, % at 6.95 µM. 370,000 tested, 0.83% active. AID 720648;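 active = inhibition above the mean of compounds lying between control limits plus 3 SD, set per campaign, cut at about 8.5% in these data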;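 also: 0% = DMSO-only wells as the low control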
KLK7 zymogen act = activates the human kallikrein-7 zymogen; P49862; AID 652039; 370,000 tested, 0.9% active; activation, % at 7 µM; purified proKLK7, EDANS-DABCYL substrate fluorescence; 100% is mature enzyme control, 0% vehicle;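 active = activation above the mean of all tested compounds plus 3 SD, computed per campaign excluding outliers beyond control limits, cut at about 13% in these data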
proKLK7 act conf = confirmation of human kallikrein-7 zymogen activators. shares compounds with KLK7 zymogen act. purified proKLK7, EDANS-DABCYL substrate fluorescence; scaled: vehicle 0, mature enzyme 100. activation, % at 7 µM. 3,200 tested, 68% active;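 active = activation, as change over the incubation, above the mean of all tested compounds plus 3 SD, cut at about 13% in these data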
EDANS interfere = fluorescence interference counter-screen for KLK7 activators. shares compounds with KLK7 zymogen act. EDANS-DABCYL substrate fluorescence interference, no enzyme, 4 h; solvent 0%, active enzyme control 100%. activation, % at 7 µM. 3,200 tested, 80% active;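 active = activation above the all-compound mean plus 3 SD, ignoring values outside control-based bounds, cut at about 4.8% in these data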;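 also: value is the 4 h activation minus the activation read at time zero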
Starred values were filed as active, the others as inactive; i = inactive; . = not tested or not shown. Compounds with a hit are over-represented: about 2.3% of the library has one in this group of screens.

SMILES	V-ATPase pH	ADAM10 inh	ADAM17 inh	KLK7 zymogen act	proKLK7 act conf	EDANS interfere
CCCCNC(=O)OC1CCC12CCC(c1ccccc1)CC2 (stereo unspecified)	.	1	-2	0	.	.
Nc1cccc2c1C(=O)N(C(=O)c1ccc(Cl)c(S(=O)(=O)N3CCCCCC3)c1)C2=O	-1	-268	-85	18*	217*	233*
COc1ccc2cc3cc(C(=O)NCCN4CCN(Cc5ccccc5)CC4)oc3nc2c1	-3	i	i	2	.	.
Cc1cccc(NC(=O)OC2CC3CC2[C@H]2CCCCN2C3)c1 (stereo partly specified)	.	-6	-7	-1	.	.
CCOC(=O)[C@]12CCCCC/C=C\1N(CCc1ccc(Cl)cc1)C(=O)[C@H]2CC(=O)NCc1cccc2ccccc12	.	6	5	0	.	.
O=C(COC(=O)c1ccccc1)Nc1ccc2[nH]c(=O)[nH]c2c1	-1	-9	-10	-1	.	.
Cc1ccc(S(=O)(=O)c2c(N)n(NC(=O)c3ccco3)c3nc4ccccc4nc23)cc1	-1	i	-367	46*	4	6.0*
CCOC(=O)Cc1csc(NS(=O)(=O)c2ccc3c4c(cccc24)C(=O)N3CC)n1	0	-20	-10	3	.	.
CN(C)c1oc(-c2cccs2)nc1C#N	4	i	i	39*	65*	82*
N#Cc1ccc(CSc2nc(N)cc(N)n2)cc1	1	0	-2	0	.	.
COc1ccccc1NS(=O)(=O)c1cccc(C(=O)N/N=C/c2ccc(NC(C)=O)cc2)c1	4	-75	-70	235*	-8	-4
CCC1CCCCN1Cc1c(O)ccc2c(=O)c(-c3ccccc3OC)coc12 (stereo unspecified)	7	i	-481	35*	51*	71*
CC(C)[C@@H]1OC(=O)[C@@H]2CCCN2C(=O)[C@H](C)OC(=O)[C@H](C)[C@@H](C(C)C)NC(=O)[C@@H]2CCCN2C(=O)[C@H]([C@H](C)Cc2ccccc2)NC(=O)[C@@H]2CCCN2C(=O)[C@@H](C(C)C)N(C)C1=O	.	-4	-2	.	.	.
COc1ccc(OC)c(/C=C/C(=O)N(C)CC(=O)Nc2cc(C)ccc2C)c1	2	i	-252	21*	1	8.4*
CC1(c2ccncc2)Nc2ccccc2-c2nc3ccccc3n21 (stereo unspecified)	-3	i	i	57*	-3	-2
CCCc1cc(-n2ccnc2)n2c(nc3ccccc32)c1C#N	0	-136	-43	3	.	.
CCCOc1ccc(N2C(=O)CC(N(O)c3ccccc3)C2=O)cc1 (stereo unspecified)	-1	1	-6	112*	120*	125*
N#Cc1c(-c2ccco2)cc(-c2ccccn2)nc1N	-1	i	i	13*	41*	40*
O=C(c1ccc(CS(=O)Cc2ccc(Cl)cc2)o1)N1CCN(c2ccccn2)CC1 (stereo unspecified)	-3	-5	1	-1	.	.
O=C(c1ccc(COc2ccccc2Br)o1)N1CCN(c2ccccn2)CC1	2	10	6	1	.	.
CC[C@@]1(c2cccc(Cl)c2)C(=O)N(C(=O)OC(C)C)N1C(=O)OC(C)C	.	-7	0	1	.	.
O=C(COC(=O)c1ccccc1NCCO)Nc1cccc(S(=O)(=O)NC2=NCCCCC2)c1	-3	i	-470	17*	0	-4
CNc1nc2sc3c(c2c(=O)n1C)CC(C)(C)SC3	-2	i	i	23*	1	2
CC1CCCN(Cc2c(O)ccc3c(=O)c(-c4ccc(Cl)cc4)coc23)C1 (stereo unspecified)	1	-202	-92	-1	.	.
COc1cc2ccc(=O)oc2cc1O	0	i	i	95*	77*	83*
CN(C)CCCNc1oc(-c2cccc(Cl)c2)nc1C#N	5	i	-253	51*	17*	26*
Cc1ccc2cc3c(NC(=O)C(C)C)nn(C)c3nc2c1	-2	-35	-6	15*	-9	-1
CCC(C)NC(=O)c1cc2cc3ccc(OC)cc3nc2s1 (stereo unspecified)	4	i	i	30*	3	5.7*
CC1C2CC(CC1(C)C)N(C(=O)Nc1ccc3nccnc3c1)C2 (stereo unspecified)	-3	i	-185	18*	-1	-1

Screening data: PubChem, several laboratories
